# Measured values taken from PubChem BioAssay AID686978 (National Center for Advancing Translational Sciences (NCATS), 2013).
# The campaign covered roughly 420,000 compounds. About 64,000 (15%) were called active. Inconclusive results (about 27%) are left out. The list is a sample of the results. Values without a mark were called inactive. The call rests on the fitted dose curve; in most records, active means well fitted inhibition curve with a large enough effect; inconclusive means small, poorly fitted or top-dose-only effect; inactive means flat fitted curve, though single readings scatter.
# Assay: qHTS for Inhibitors of human tyrosyl-DNA phosphodiesterase 1 (TDP1): qHTS in cells in absence of CPT; further: nearly all actives have a fitted effect of over 55% in size
# Conditions: DT40 Tdp1-/- hTDP1 cells, no CPT, ATP luminescence, 48 h; activity change, negative = growth inhibition: at 46.2 µM (top of the series)
# Method in brief: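 Seeded 400 DT40-hTDP1 cells/well (vehicle DMSO, no 20 nM CPT); pinned compounds; ≥48 hr at 37 °C; CellTiter-Glo luminescence as viability measure.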
# On the % scale 0 is the no-effect control and ±100 the full control effect; potency means the concentration at half of the fitted maximal effect.
Compound,"activity change, negative = growth inhibition [%]",Potency
O=C(COC(=O)c1ccccc1)Nc1cccc(S(=O)(=O)N2CCOCC2)c1,-17.9,–
CC(=O)NC1CCN(CC(=O)Nc2nccs2)CC1,8.15,–
CC(=O)Nc1ccc(/C=N/Nc2ccc(C(=O)c3c(C)cc4ccccn34)cc2[N+](=O)[O-])cc1,–,11.6 µM (active)
C/C(N)=C(\C#N)C(=O)NCCc1ccccn1,14.5,–
Cc1ccc(-c2nc3ccc(Cl)cn3c2Cc2ccccc2)cc1,–,20.6 µM (active)
CC(=O)Nc1ccc(S(=O)(=O)Nc2nc(-c3ccc(C(C)(C)C)cc3)cs2)cc1,-17.4,–
CC(OC(=O)c1ccc2ccccc2n1)C(=O)c1ccccc1 (stereo not given),12.4,–
O=c1cc(O)c(-c2cccc(C(F)(F)F)c2)c(Cl)[nH]1,-13.8,–
COC(=O)c1ccc(OC)c(Cn2c(=O)n(Cc3ccccc3)c(=O)c3c2c2cc(OC)ccc2n3C)c1,12.5,–
C/C(=N/NC(=O)c1ccn(C)n1)c1ccncc1,14.9,–
CSCC(=O)N1CCCC(C(=O)c2cc(F)ccc2F)C1 (stereo not given),-24.5,–
O=C1N/C(=N\N=C\c2ccco2)SC1Cc1ccc(F)cc1 (stereo not given),-17.3,–
CCCCCN1CC(O)=C(c2nc(-c3ccc(Cl)cc3)cs2)C1=N,-0.478,–
Cc1cccc(CNC(=O)c2cnn(-c3nccc(-c4ccccc4F)n3)c2C2CC2)n1,1.08,–
CC(C)(C)C1CCC(=NNC(=O)c2ccc(Br)o2)CC1 (stereo not given),-6.8,–
COC(=O)[C@@H]1C[C@H](NC(=O)c2ccccc2C(F)(F)F)CN1Cc1cccc(O)c1,-9.99,–
Cc1cc(N=Nc2ccc3ccccc3c2)ccc1O,-5.46,–
COc1ccccc1N1CCN(C(=O)c2c(-c3c(Cl)cccc3Cl)noc2C)CC1,–,20.6 µM (active)
COc1ccc(CC(=O)N/N=C(\C)c2ccccn2)cc1,–,7.31 µM (active)
Cc1nc2nc3c(cn2n1)C(=O)CC(c1ccccc1)C3 (stereo not given),-25.6,–
C[C@@H](NC(=O)[C@@H]1Cc2ccccc2CN1)C(=O)NC1CCCC1,4.68,–
S=c1[nH]c(-c2cccs2)cn1-c1ccccc1,-13.3,–
CCCNC(=O)C1(C)CCN1C(=O)C1(c2ccccc2)CC1 (stereo not given),-9.77,–
CC1Cc2[nH][nH]c(=O)c2C(C2CCCC2)O1 (stereo not given),-27.8,–
O=C(COC(=O)C12CC3CC(CC(O)(C3)C1)C2)NC12CC3CC(CC(C3)C1)C2,-25.9,–
Cc1ccc(C(c2sc3nc(C)nn3c2O)N2CCN(c3ccccc3)CC2)cc1 (stereo not given),-13.8,–
N#Cc1cccc(-c2nc3cnc(N4CCNCC4)nc3n(C3CC3)c2=O)c1,–,3.66 µM (active)

Compound,"activity change, negative = growth inhibition [%]",Potency
OCCNCCCCOc1ccccc1F,-13.5,–
C=CCNC(=O)COC(=O)CNC(=O)c1cc(Cl)cc([N+](=O)[O-])c1,2.59,–
C=CC[C@@H](Cc1ccc(F)cc1)C(=O)OC[C@H]1CCCN1C(=O)[C@H](CC=C)CC(=O)N(CCO)Cc1ccccc1,–,18.4 µM (active)
Nc1ccc(OCC(O)C[n+]2ccc(CCS(=O)(=O)[O-])cc2)cc1 (stereo not given),-3.67,–
O=C(NCc1ccco1)C(c1ccncc1)N(C(=O)Cn1nnc2ccccc21)c1ccccc1 (stereo not given),-4.11,–
CCCCC(=O)NCc1ccc(F)cc1,-5.14,–
CN1CCC2(CC1)CCN(S(=O)(=O)c1ccccc1)CC2,1.52,–
CN(CC(=O)Nc1cccc(F)c1)C(=O)CC1CCCC1,-0.65,–
COCCNC(=O)CCCn1c(=O)c2ccccc2n(Cc2cccc([N+](=O)[O-])c2)c1=O,6.9,–
CC(=O)Nc1ccc(NC(=O)CSCc2cnn(-c3ccccc3)c2-n2cccc2)cc1,-14.5,–
Cc1ccc(NC(=O)CN(C)C(=O)c2ccc(Br)o2)cc1,-27.8,–
CCN1C(=O)/C(=C\N2CCN(c3cccc(Cl)c3)CC2)SC1=S,–,16.4 µM (active)
O=C(CC1CCCCC1)NCc1ccc(F)cc1,-0.903,–
COc1ccccc1NC(=O)c1oc2ccccc2c1NC(=O)COc1ccccc1OC,-16.2,–
CC1CC(C)CN(S(=O)(=O)c2cccc(C(=O)N3C(=O)c4cccc(N)c4C3=O)c2)C1 (stereo not given),5.73,–
CC(C)(C)n1nnnc1C(c1ccc(Cl)cc1)N1CCSCC1 (stereo not given),-23,–
Cc1nc(CNS(=O)(=O)c2cc([N+](=O)[O-])ccc2C)cs1,13.9,–
C/C=C(/C)C(=O)OC1Cc2c(ccc3ccc(=O)oc23)OC1(C)C (stereo not given),-0.964,–
COC(CNC(=O)c1ccc2c(c1)ncn2-c1cc(C)cc(C)c1)OC,-14.3,–
Cc1ccc(C)c(S(=O)(=O)N2CCCOC2CNC(=O)C(=O)NC2CCCCC2)c1 (stereo not given),-23,–
CCOC(=O)CNc1nc(Cl)nc(Nc2ccccc2)n1,3.63,–
CC(C)NS(=O)(=O)c1ccc(CCC(=O)N2CCOCC2)cc1,4.33,–
Cc1cccc(C)c1-n1nnnc1C1(C)CCC(=O)N1CCOc1ccccc1 (stereo not given),-25.8,–
CC(=O)Nc1ccccc1Sc1ccc2c3c(cccc13)C(=O)N(c1ccc(C)cc1)C2=O,–,16.4 µM (active)
Cc1ccccc1NC(=O)NC1(C(=O)N2CCCC2)CCCCC1,-10.4,–
CCCCCC(=O)N1C[C@H](O)[C@@H](n2cc(COC(=O)c3ccccc3)nn2)C[C@@H]1c1ccc(C)cc1,–,0.82 µM (active)
Cc1cccc(NS(=O)(=O)c2ccc(-c3cnc(C4CC4)o3)cc2)c1,–,0.58 µM (active)

Compound,"activity change, negative = growth inhibition [%]",Potency
COc1nc(NC2CCCCC2)nc(N2CCCCCC2)n1,–,12.6 µM (active)
CCC(C)NCCOCCOc1ccc(Br)cc1C (stereo not given),–,20.6 µM (active)
O=C1OCCN1C(=O)[C@H]1[C@H](c2ccccc2)C(c2ccc(F)cc2)=NN1c1ccccc1,-3.74,–
CC(NC(=O)COc1ccccc1)C(=O)NC1=NCCS1 (stereo not given),-4.39,–
O=C(C[C@H]1C/C=C\C[C@@H](NC(=O)OCC2c3ccccc3-c3ccccc32)C(=O)O[C@@H](c2ccccc2)CNC1=O)N[C@H](CO)Cc1ccccc1,–,18.4 µM (active)
CCOC(=O)C1=CCC(c2ccc(F)cc2)N(S(=O)(=O)c2ccc(C)cc2)C1 (stereo not given),–,18.4 µM (active)
Cc1ccc(S(=O)(=O)N2[C@@H](c3ccccc3F)C(C(=O)O)=CC[C@H]2c2ccc(Cl)cc2)cc1,-17.6,–
COc1cccc(N(CC(=O)NCCSc2ccccn2)S(C)(=O)=O)c1,-13.4,–
Cc1ccc(CC2CC(=O)N(c3ccc4c(c3)OCCO4)C2=O)cc1 (stereo not given),-5.08,–
COc1ccc(-c2cc(-c3ccc(F)cc3)nc3c2COc2ccccc2-3)cc1,-23.6,–
O=C(CCN1C(=O)c2ccncc2C1=O)Nc1cc(F)ccc1F,2.57,–
COc1ccc2oc(=O)c(C(=O)N3CCN(c4ccccc4F)CC3)cc2c1,-20,–
CC(C)C(c1nnnn1C(C)(C)C)N1CCN(Cc2cccnc2)CC1 (stereo not given),8.15,–
CN(C)c1ccc(/C=N/NC(=O)C(O)c2ccc(Br)cc2)cc1 (stereo not given),-22.4,–
Cc1ccccc1OCc1ccc(-c2nc(C#N)c(N3CCCCC3)o2)o1,–,23.1 µM (active)
CCOc1ccc(S(=O)(=O)Nc2nc3cc(OC)ccc3s2)cc1,4.1,–
CCc1nn(CC(=O)Nc2cc(C)cc(C)c2)c(=O)c2cc3sccc3n12,–,5.17 µM (active)
CCOC(=O)CNC(=O)c1nn(-c2cccc(OC)c2)c(=O)c2ccccc12,-15.7,–
O=C(Cc1ccccc1)N1N=C(c2ccncc2)CC1(O)C(F)(F)F (stereo not given),-21.2,–
Brc1cccc(-c2nnn3c2nc(NC2CCCCC2)c2ccccc23)c1,-26.7,–
Cc1cccc(NC(=O)c2ccc(S(=O)(=O)N(C)c3ccccc3)cc2)n1,–,20.6 µM (active)
CC1Cc2[nH][nH]c(=O)c2C(C2CC2)O1 (stereo not given),-1.73,–
CCc1cccc(CC)c1NC(=S)NCc1ccc2[nH]c(C)cc2c1,–,18.4 µM (active)
CC1(C)CC(=O)NC=C(c2ccccc2)C1,-2.86,–
CCC1CCCCN1CCNC(=O)c1[nH]c(C)c(C(C)=O)c1C (stereo not given),1.81,–
COc1ccc(Cl)cc1NC(=O)CSc1nc(=O)[nH]c2c1CCCC2,-57.5,–
COc1ccc2c(c1)c(=Cc1ccc(N(C)C)cc1)c1cc(-c3ccccc3)[n+](C)n12,–,0.92 µM (active)

Compound,"activity change, negative = growth inhibition [%]",Potency
Oc1ccc(-c2csc(Nc3cccnc3)n2)cc1,–,29.1 µM (active)
Cc1noc(C)c1COc1ccc2ccc(=O)oc2c1,1.31,–
COC(=O)c1nc(NC(=O)c2ccc(F)cc2)n[nH]1,-20.9,–
O=S1(=O)CC(N2CCSCC2)CN1Cc1cn(Cc2cccc(Cl)c2)nn1 (stereo not given),-18.3,–
CCOCC(=O)Nc1cc(OC)c(Cl)cc1OC,-4.91,–
COc1cc(CNCc2cccs2)cc(Br)c1OC,-18.6,–
Cn1c(=NC(=O)CSCC(=O)N2CCOCC2)sc2ccccc21,-29.2,–
Cc1cc2c(c(=O)n1Cc1ccco1)C(c1ccccc1)C(C#N)=C(N)O2 (stereo not given),-6.25,–
Cc1cccc(-n2c(Cc3cc(=O)[nH]c(=O)[nH]3)nnc2SCC(=O)Nc2cccc(C(F)(F)F)c2)c1,1.12,–
Fc1cccc(Cl)c1COc1ccc(-c2nnco2)cc1,-11.1,–
Cc1nnc(SCC2=C(C(=O)O)N3C(=O)C(NC(=O)Cn4nc(C)c(Cl)c4C)C3SC2)s1 (stereo not given),3.68,–
Cn1c(=O)c2c(n3c4ccccc4nc13)NC(=O)CC2c1cccc(Cl)c1 (stereo not given),-26.7,–
CCOCCCNC(=S)N1CCC(NC(=O)C2CCCCC2)CC1,23.4,–
CCOc1c2ccc(C(=O)NCc3ccc4c(c3)OCO4)cc2nn1C,-0.712,–
CCn1c(COc2ccccc2)nnc1SCC(=O)NCc1ccco1,-37.1,–
Cc1ccc(C(=O)OC(C)CN2CCOCC2)cc1 (stereo not given),-22,–
COc1cc(OC)cc(/C(N)=N/O)c1,0.324,–
CC(=NNC(=O)c1ccc2nc[nH]c2c1)c1ccc(Br)cc1,-25.5,–
COc1ccc(C(=O)OCC(=O)NCC2CCCO2)cc1[N+](=O)[O-] (stereo not given),12.4,–
Cc1cc(C)nc(N(C#N)CC(=O)Nc2ccccc2)n1,-24.2,–
CC1(OC(=O)C2CCCC2)C(=O)C=C2C=C(c3ccc(C#N)cc3)OC=C2C1=O (stereo not given),1.66,–
COc1ccccc1OCc1ccc(C(=O)N2CCN(C)CC2)o1,6.37,–
COc1ccc(CC(=O)Nc2sc(Cc3ccccc3)c(C)c2C(N)=O)cc1,-17.9,–
COc1ccc(-c2nc3cnc(N(C)C)nc3n(Cc3cccs3)c2=O)cc1,31.8,–
